{"source": "PubChem BioAssay AID2685", "about": "(National Center for Advancing Translational Sciences (NCATS), 2010)", "note": "Out of some 320,000 compounds screened, about 2,100 (0.66%) were called active. About 53% were inconclusive and are not listed. Calls come from the whole dose curve; as a rule, active = well fitted inhibition curve with a large enough effect in the signal ratio, with a control signal flat (not every such curve was filed as active); inconclusive = small, poorly fitted or top-dose-only effect, or effect the other way, or a change in a side signal; inactive = flat fitted curve, though single readings scatter; the % refers to the signal ratio. What follows is part of a selection rich in actives, with near analogues and random picks from the rest. Potency is the fitted concentration of half-maximal effect.", "data": [{"test": "qHTS Assay for Lipid Storage Modulators in Drosophila S3 Cells;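 for cell number change: cells counted by Cell Tracker Red CMTPX staining in the red channel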; for lipid storage change, negative = inhibition: % is set by controls: 0 for no effect and ±100 for the full control effect", "settings": "BODIPY lipid droplet fluorescence, 18-24 h, cells fed with added oleic acid; cell number change: measured here: cell count max response; series mostly up to 46.1 µM; lipid storage change, negative = inhibition: at the top concentration", "method_in_brief": "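Laser-scanning cytometry quantifies lipid droplet accumulation (500–530 nm total intensity; droplet/cell object ratio) in oleic acid-fed (400 uM added) Drosophila S3 cells treated with a concentration series. 20 uM Triacsin C defined 100% inhibition.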", "units": {"cell number change": "%"}, "values": [{"smiles": "Cc1ccc(S(=O)(=O)CCc2nc3ccccc3s2)cc1", "lipid storage change, negative = inhibition": "3.52% (inactive)", "cell number change": -0.805}, {"smiles": "Cc1c2ccccc2nc2c(F)c(NCCO)c(F)c(F)c12", "lipid storage change, negative = inhibition": "-22.8% (inactive)", "cell number change": -2.87}, {"smiles": "NCCNC[C@@H]1COC2(CCCCCCCCCCC2)O1", "lipid storage change, negative = inhibition": "-8.63% (inactive)", "cell number change": 6.45}, {"smiles": "Cc1c(C(=O)N(Cc2ccc(F)cc2)C2CCS(=O)(=O)C2)oc2ccccc12", "note": "(centres undefined)", "outcome": "inactive", "cell number change": 3.58}, {"smiles": "O=C(Oc1ccccc1/C=C\\C(=O)c1cc2ccccc2o1)c1ccccc1", "Potency": "14.6 µM (active)"}, {"smiles": "C/C(=N\\NC(=O)c1cccs1)c1cccnc1", "lipid storage change, negative = inhibition": "-0.0778% (inactive)", "cell number change": 20.6}, {"smiles": "Cc1ccc(S(=O)(=O)CC(=O)N2CCCC2)cc1", "lipid storage change, negative = inhibition": "0.497% (inactive)", "cell number change": -4.5}, {"smiles": "N#Cc1c(-c2ccccc2)cc(-c2ccc3c(c2)OCO3)[nH]c1=O", "Potency": "8.2 µM (active)", "cell number change": -26.7}, {"smiles": "COc1ccccc1N1CCN(CC(C)N(C(=O)C2CCCCC2)c2ccccn2)CC1", "note": "(centres undefined)", "lipid storage change, negative = inhibition": "12.2% (inactive)", "cell number change": 9.42}, {"smiles": "Cc1ccccc1OC(=O)CCC(=O)OCCCC(F)(F)C(F)(F)F", "Potency": "29.1 µM (active)", "cell number change": 10.2}, {"smiles": "COc1ccc(N2CCN(C(=S)Nc3ccc(C)cc3)CC2)cc1", "lipid storage change, negative = inhibition": "6.03% (inactive)", "cell number change": 11.6}, {"smiles": "COC(=O)CN1C(=O)N/C(=C/c2ccc(OC)cc2)C1=O", "outcome": "inactive", "cell number change": -7.72}, {"smiles": "COc1ccc(OC)c(NC(=O)CCN2CCCCC2)c1", "outcome": "inactive", "cell number change": -3.94}, {"smiles": "Cc1cccc(NS(=O)(=O)c2cn(C)c(=O)n(C)c2=O)c1C", "lipid storage change, negative = inhibition": "-26.7% (inactive)", "cell number change": 14.4}, {"smiles": "Cc1ccc(S(=O)(=O)Cc2ccc([N+](=O)[O-])cc2)cc1", "lipid storage change, negative = inhibition": "-23.4% (inactive)", "cell number change": -6.56}, {"smiles": "COc1ccc(C)cc1NC(=O)c1ccccc1NS(=O)(=O)c1cccc2cccnc12", "outcome": "inactive", "cell number change": -4.79}, {"smiles": "COc1cc(OC)c(CN2CCCCCCC2)cc1Br", "Potency": "29.1 µM (active)", "cell number change": -11.5}, {"smiles": "CCN(CC)CCNC(=O)c1ccc(NC(=O)c2ccc3c(c2)CCC3)cc1", "outcome": "inactive", "cell number change": 2.22}, {"smiles": "CCCCCN(C(=O)CCC(=O)OC(C)C(=O)NCc1ccccc1)c1c(N)n(CCCC)c(=O)[nH]c1=O", "note": "(centres undefined)", "cell number change": -30.3, "lipid storage change, negative = inhibition": "4.2% [at 0.0737 µM] (inactive)"}, {"smiles": "COc1ccc2nc(SCC(=O)NC3CCCCC3C)[nH]c2c1", "note": "(centres undefined)", "Potency": "29.1 µM (active)", "cell number change": 1.48}, {"smiles": "C/C=N/NC(=O)c1cc(Br)ccc1O", "lipid storage change, negative = inhibition": "9.52% (inactive)", "cell number change": 5.04}, {"smiles": "O=C(CN1C(=O)/C(=C2\\SC(=S)N(C3CCS(=O)(=O)C3)C2=O)c2ccccc21)Nc1ccccc1", "note": "(centres undefined)", "lipid storage change, negative = inhibition": "3.37% (inactive)", "cell number change": -3.03}, {"smiles": "CC(OC(=O)Cc1n[nH]c(=O)c2ccccc12)C(=O)Nc1ccc(F)cc1", "note": "(centres undefined)", "cell number change": -13.8, "outcome": "inactive [at 0.0737 µM]"}, {"smiles": "Cc1nn(CCC(=O)N2CCN(S(=O)(=O)c3ccccc3)CC2)c(C)c1C", "outcome": "inactive", "cell number change": 24.4}, {"smiles": "CCOC(=O)CN(C(=O)CSc1nnc(CNc2ccc(C)cc2C)n1CC)c1ccccc1", "outcome": "inactive", "cell number change": -14.6}, {"smiles": "COc1cccc(NC(=O)[C@@H]2CCCN2C(=O)[C@@H]2Cc3ccccc3CN2C(=O)OC(C)(C)C)c1", "outcome": "inactive", "cell number change": -9.43}, {"smiles": "Cc1ccc(S(=O)(=O)Oc2ccc(/C=C3/C(=N)N4C(=NC3=O)SN=C4S(C)(=O)=O)cc2)cc1", "outcome": "inactive", "cell number change": -5.51}, {"smiles": "CCOc1ccc(OCc2ccc(C(=O)Nc3ccc(Cl)cn3)o2)cc1", "lipid storage change, negative = inhibition": "12.2% (inactive)", "cell number change": 16.1}, {"smiles": "COc1cc(/C=C/C(=O)OCC(=O)N2CC3(C)CC2CC(C)(C)C3)ccc1O", "note": "(centres undefined)", "Potency": "0.651 µM (active)", "cell number change": 18.4}, {"smiles": "Cc1onc(-c2ccccc2Cl)c1C(=O)N1CCN(C=O)CC1", "lipid storage change, negative = inhibition": "-12.5% (inactive)"}, {"smiles": "COc1nc(N/N=C/c2ccc(-c3cccc([N+](=O)[O-])c3)o2)nc(N2CCOCC2)n1", "outcome": "inactive", "cell number change": -9.45}, {"smiles": "Cc1ccccc1-n1ncc2c1CC(C)(C)CC2NC(=O)CSc1ccncc1", "note": "(centres undefined)", "Potency": "0.461 µM (active)", "cell number change": -2.05}, {"smiles": "CC(=O)Nc1ccc(NC(=O)CSc2ncnc3sc(C)c(C)c23)cc1", "Potency": "13 µM (active)", "cell number change": 3.95}, {"smiles": "CCNC(=O)n1nccc1C(C)Oc1ccccc1", "note": "(centres undefined)", "lipid storage change, negative = inhibition": "7.19% (inactive)", "cell number change": 17.8}, {"smiles": "Cc1ccc2c(N)c(C(=O)N(c3ccccc3)c3ccccc3)sc2n1", "lipid storage change, negative = inhibition": "0.972% (inactive)", "cell number change": 1.13}, {"smiles": "Cc1ccc2nc(/C(C#N)=C/c3ccccc3C(=O)O)[nH]c2c1", "outcome": "inactive"}]}]}
